Experimental data as given in the supplement of paper PMC12282887.
± gives the standard deviation of the averaged measurements.

What was measured:
Experiment in all cases: promoter activity interaction Z-score (Lux/OD deviation from empty-vector control); higher = stronger promoter induction by the compound
[1] = tested on: E. coli BW25113 acrABp lux reporter
How it was run: (§1)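 Wild-type E. coli BW25113 and three single-gene deletion strains, each carrying a low-copy luxCDABE promoter reporter, were grown at 37°C in 40 µl LB Lennox per well of a 384-well plate. Every compound was applied at four 1:2 dilutions in biological duplicates, and OD600 and luminescence were read every 30 min for 12 h. Integration covered 0–8 h for wild type and 1–9 h for deletion strains, and wells under 10% of the median growth value were removed. Scores are Z-transformed residuals of growth-normalised luminescence fitted against a control.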

[2] = tested on: E. coli BW25113 micFp lux reporter
How it was run: as §1

[3] = tested on: E. coli BW25113 ompFp lux reporter
How it was run: as §1

[4] = tested on: E. coli BW25113 robp lux reporter
How it was run: as §1

[5] = tested on: E. coli BW25113 soxSp lux reporter
How it was run: as §1

[6] = tested on: E. coli BW25113 tolCp lux reporter
How it was run: as §1

[7] = 0.063 µg/ml, genetic background: wild type
[8] = 0.063 µg/ml, genetic background: ΔmarA
[9] = 0.063 µg/ml, genetic background: Δrob
[10] = 0.063 µg/ml, genetic background: ΔsoxS
[11] = 0.13 µg/ml, genetic background: wild type
[12] = 0.13 µg/ml, genetic background: ΔmarA
[13] = 0.13 µg/ml, genetic background: Δrob
[14] = 0.13 µg/ml, genetic background: ΔsoxS
[15] = 0.25 µg/ml, genetic background: wild type
[16] = 0.25 µg/ml, genetic background: ΔmarA
[17] = 0.25 µg/ml, genetic background: Δrob
[18] = 0.25 µg/ml, genetic background: ΔsoxS
[19] = 0.5 µg/ml, genetic background: wild type
[20] = 0.5 µg/ml, genetic background: ΔmarA
[21] = 0.5 µg/ml, genetic background: Δrob
[22] = 0.5 µg/ml, genetic background: ΔsoxS

CO[C@@]12[C@H](COC(N)=O)C3=C(C(=O)C(C)=C(N)C3=O)N1C[C@@H]1N[C@@H]12 [Mitomycin C]
promoter activity interaction Z-score [1, 7]: 0.203 ± 0.26
promoter activity interaction Z-score [1, 8]: -0.582 ± 1.1
promoter activity interaction Z-score [1, 9]: 0.184 ± 0.69
promoter activity interaction Z-score [1, 10]: 0.15 ± 0.32
promoter activity interaction Z-score [1, 11]: -0.161 ± 0.0059
promoter activity interaction Z-score [1, 12]: 1.65 ± 0.15
promoter activity interaction Z-score [1, 13]: 0.0466 ± 0.51
promoter activity interaction Z-score [1, 14]: 0.106 ± 0.043
promoter activity interaction Z-score [1, 15]: 0.269 ± 0.076
promoter activity interaction Z-score [1, 16]: 0.437 ± 0.76
promoter activity interaction Z-score [1, 17]: -0.105 ± 0.42
promoter activity interaction Z-score [1, 18]: -0.0948 ± 0.4
promoter activity interaction Z-score [1, 19]: 0.332 ± 0.099
promoter activity interaction Z-score [1, 20]: 1.08 ± 0.83
promoter activity interaction Z-score [1, 21]: -0.0462 ± 0.55
promoter activity interaction Z-score [1, 22]: 0.117 ± 0.79
promoter activity interaction Z-score [2, 7]: 0.161 ± 0.24
promoter activity interaction Z-score [2, 8]: 0.0738 ± 0.13
promoter activity interaction Z-score [2, 9]: -0.0403 ± 0.002
promoter activity interaction Z-score [2, 10]: 0.173 ± 0.094
promoter activity interaction Z-score [2, 11]: -0.0611 ± 0.13
promoter activity interaction Z-score [2, 12]: 0.273 ± 0.08
promoter activity interaction Z-score [2, 13]: 0.135 ± 0.19
promoter activity interaction Z-score [2, 14]: 0.423 ± 0.057
promoter activity interaction Z-score [2, 15]: 0.189 ± 0.054
promoter activity interaction Z-score [2, 16]: 0.0506 ± 0.14
promoter activity interaction Z-score [2, 17]: -0.0293 ± 0.023
promoter activity interaction Z-score [2, 18]: -0.0557 ± 0.14
promoter activity interaction Z-score [2, 19]: -0.299 ± 0.0083
promoter activity interaction Z-score [2, 20]: -0.029 ± 0.23
promoter activity interaction Z-score [2, 21]: 0.266 ± 0.055
promoter activity interaction Z-score [2, 22]: 0.362 ± 0.13
promoter activity interaction Z-score [3, 7]: 0.468 ± 0.27
promoter activity interaction Z-score [3, 8]: -0.243 ± 0.38
promoter activity interaction Z-score [3, 9]: 0.492 ± 0.67
promoter activity interaction Z-score [3, 10]: 0.619 ± 0.42
promoter activity interaction Z-score [3, 11]: 0.0398 ± 0.41
promoter activity interaction Z-score [3, 12]: 1.58 ± 1
promoter activity interaction Z-score [3, 13]: 0.963 ± 0.14
promoter activity interaction Z-score [3, 14]: 0.857 ± 0.077
promoter activity interaction Z-score [3, 15]: 0.439 ± 0.22
promoter activity interaction Z-score [3, 16]: -0.0015 ± 0.17
promoter activity interaction Z-score [3, 17]: 1 ± 0.15
promoter activity interaction Z-score [3, 18]: -0.0721 ± 0.25
promoter activity interaction Z-score [3, 19]: 0.63 ± 0.16
promoter activity interaction Z-score [3, 20]: 1.34 ± 1.3
promoter activity interaction Z-score [3, 21]: 1.2 ± 0.71
promoter activity interaction Z-score [3, 22]: 0.778 ± 0.46
promoter activity interaction Z-score [4, 7]: 0.242 ± 0.52
promoter activity interaction Z-score [4, 8]: -0.678 ± 0.028
promoter activity interaction Z-score [4, 9]: 0.808 ± 0.56
promoter activity interaction Z-score [4, 10]: -0.138 ± 0.57
promoter activity interaction Z-score [4, 11]: 0.512 ± 0.4
promoter activity interaction Z-score [4, 12]: 2.91 ± 0.44
promoter activity interaction Z-score [4, 13]: 0.0783 ± 0.46
promoter activity interaction Z-score [4, 14]: 0.758 ± 1.5
promoter activity interaction Z-score [4, 15]: 1.16 ± 0.6
promoter activity interaction Z-score [4, 16]: 0.136 ± 0.099
promoter activity interaction Z-score [4, 17]: 0.453 ± 0.084
promoter activity interaction Z-score [4, 18]: -0.883 ± 0.36
promoter activity interaction Z-score [4, 19]: 1.05 ± 0.1
promoter activity interaction Z-score [4, 20]: 0.91 ± 0.79
promoter activity interaction Z-score [4, 21]: 0.226 ± 0.38
promoter activity interaction Z-score [4, 22]: -0.0862 ± 0.5
promoter activity interaction Z-score [5, 7]: 0.078 ± 0.11
promoter activity interaction Z-score [5, 8]: -0.129 ± 0.16
promoter activity interaction Z-score [5, 9]: -0.043 ± 0.0072
promoter activity interaction Z-score [5, 10]: 0.00107 ± 0.095
promoter activity interaction Z-score [5, 11]: -0.0775 ± 0.16
promoter activity interaction Z-score [5, 12]: -0.0258 ± 0.096
promoter activity interaction Z-score [5, 13]: -0.0896 ± 0.043
promoter activity interaction Z-score [5, 14]: -0.0792 ± 0.22
promoter activity interaction Z-score [5, 15]: 0.185 ± 0.009
promoter activity interaction Z-score [5, 16]: -0.158 ± 0.067
promoter activity interaction Z-score [5, 17]: 0.12 ± 0.092
promoter activity interaction Z-score [5, 18]: -0.0761 ± 0.073
promoter activity interaction Z-score [5, 19]: 0.163 ± 0.12
promoter activity interaction Z-score [5, 20]: -0.1 ± 0.14
promoter activity interaction Z-score [5, 21]: -0.0272 ± 0.011
promoter activity interaction Z-score [5, 22]: 0.103 ± 0.21
promoter activity interaction Z-score [6, 7]: 0.274 ± 0.61
promoter activity interaction Z-score [6, 8]: -0.71 ± 0.23
promoter activity interaction Z-score [6, 9]: -0.666 ± 0.03
promoter activity interaction Z-score [6, 10]: 0.252 ± 0.77
promoter activity interaction Z-score [6, 11]: 0.0384 ± 0.54
promoter activity interaction Z-score [6, 12]: 0.367 ± 0.36
promoter activity interaction Z-score [6, 13]: 0.81 ± 0.56
promoter activity interaction Z-score [6, 14]: 0.264 ± 0.25
promoter activity interaction Z-score [6, 15]: 0.00312 ± 0.045
promoter activity interaction Z-score [6, 16]: -0.556 ± 0.81
promoter activity interaction Z-score [6, 17]: 0.121 ± 0.86
promoter activity interaction Z-score [6, 18]: 1.27 ± 0.93
promoter activity interaction Z-score [6, 19]: 0.54 ± 0.56
promoter activity interaction Z-score [6, 20]: -0.295 ± 0.4
promoter activity interaction Z-score [6, 21]: 0.224 ± 0.11
promoter activity interaction Z-score [6, 22]: 1.46 ± 0.25
